Assay in all cases: NCI-60 one-dose screen, 48 h (100 = growth as untreated, 0 = no growth, -100 = all killed)
Test [1] has as its system BT-549 breast. The settings on record: 10 µM unless noted.
Test [2] concerns MDA-MB-435 melanoma. Particulars: 10 µM unless noted.
Test [3] has as its system SW-620 colon. Particulars: 10 µM unless noted.
The test system of test [4] is MCF7 breast. The settings on record: 10 µM.
For test [5], the system named is HCT-116 colon. The settings on record: 10 µM unless noted.
The subject of test [6] is HCC-2998 colon. Particulars: 10 µM unless noted.
The test system of test [7] is KM12 colon. Particulars: 10 µM unless noted.

Growth data for 24 compounds are collected here from PubChem BioAssay (NCI).

This is part of a sample that, as a whole, favours compounds with a hit. Of some 83,000 tested, about 20% had one in any assay.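 Percent growth is the endpoint: 0 to 100 indicates growth inhibition (40 means 60% inhibition), 0 means no net growth, and negative values indicate cell death.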 Values without a mark were called inactive. The source made the active and inactive calls. The calls were made as follows: active = growth percent below 10; inactive = the rest.

Take `Cc1ccc(S(=O)c2ccc([N+](=O)[O-])c3nonc23)cc1` (stereo not drawn): the growth in test [1] is 95.4%; in test [2], 106%; in test [3], 29%; in test [4], 92.9%; in test [5], 68.9%; in test [6], 116%. Further, in test [7], the growth is 109%.

As to `COc1ccc(CCN2C(=O)CCSC2=S)cc1OC`, the growth in test [1] is 114%; in test [2], 96.2%; in test [3], 87.6%; in test [4], 28%; in test [5] it was 103%; in test [6] it was 102%. Also, the growth in test [7] is 5.07% (active).

With `NNC(=O)CNC(=O)Nc1n[nH]c(=S)s1`, the growth in test [1] is 116%; in test [2], 110%; in test [3], 102%; in test [4] it was 93.8%; in test [5], 94.1%; in test [6] it was 106%. For the same compound, the growth in test [7] is 100%.

Regarding `CCCC(=O)CC(C)=O.CCCC(=O)CC(C)=O.[Cu]`, the growth in test [1] is 111%; in test [2], 109%; in test [3], 106%; in test [4] it was 92.4%; in test [5], 95.9%; in test [6] it was 102%. For the same compound, the growth in test [7] is 102%.

In the case of `Cc1c(C(=O)OCCO)cc(-c2ccc(Cl)cc2)n1-c1ccc(Cl)cc1Cl`, the growth in test [1] is 92.8%; in test [2] it was 4.72% (active); in test [3] it was 67.3%; in test [4], 44.3%; in test [5], 60.3%; in test [6], 100%. Moreover, the growth in test [7] was 52.4%.

Take `Clc1ccc(Nc2scc3[n+]2CCC3)cc1`: the growth was 99.2% in test [1]; 97.7% in test [2]; 96.9% in test [3]; 89.6% in test [4]; 96.2% in test [5]; 104% in test [6]. The growth in test [7] is 97.8%.

As to `CCCCC(O)(c1ccc(Cl)cc1)C(CN1CCOCC1)c1ccc(Cl)cc1` (stereo not drawn), the growth was 59.5% in test [1]; 26.2% in test [2]; 47.1% in test [3]; 17.7% in test [4]; 33.2% in test [5]; 24.6% in test [6]. Moreover, the growth in test [7] is 32.5%.

Take `COC(=O)/C(CCC=C(C)C)=C1\[C@@H](OC(C)=O)C[C@@]2(C)[C@H]1C[C@@H](O)[C@H]1[C@@]3(C)CC[C@H](NC(=O)c4cnccn4)[C@@H](C)[C@@H]3CC[C@@]12C`: the growth in test [1] was 100%; in test [2], 103%; in test [3] it was 104%; in test [4], 96%; in test [5], 93.1%; in test [6] it was 104%. In addition, in test [7], the growth is 102%.

Consider `Cc1cc(Br)c(N)c(Br)c1`, for which the growth in test [1] was 94.9%; in test [2], 97.4%; in test [3] it was 101%; in test [4], 92.3%; in test [5], 82.8%; in test [6], 90.6%. For the same compound, in test [7], the growth was 104%.

On to `c1ccc2c(c1)oc1cc3sccc3nc12`, for which the growth in test [1] was 89.5%; in test [2] it was 99.7%; in test [3] it was 96.6%; in test [4], 99.8%; in test [5], 96.7%; in test [6], 118%. Besides, the growth in test [7] is 108%.

Take `O=NN(Cc1cccnc1)C(=O)NC1CCCCC1`: the growth in test [1] was 112%; in test [2], 108%; in test [3], 107%; in test [4], 92.9%; in test [5] it was 104%; in test [6], 107%. For the same compound, the growth in test [7] was 109%.

On to `O=S1(=O)CCN(Cc2ccccc2)CC1`, for which the growth in test [1] is 95.7%; in test [2] it was 97.6%; in test [3], 103%; in test [4] it was 104%; in test [5], 88.4%; in test [6] it was 101%. Besides, the growth in test [7] is 93.9%.

With `COc1ccc(C2Nc3nc(OC)n(C)c(=O)c3N=C3c4ccccc4C(=O)C32)cc1` (stereo not drawn), the growth in test [1] was 86.3%; in test [2], 78.5%; in test [3], 90%; in test [4], 74.5%; in test [5], 95.4%; in test [6], 103%. The growth in test [7] was 75%.

As to `C#CCn1cc(C=C2C(=O)NC(=O)NC2=O)c2cc(Cl)ccc21`, the growth in test [1] was 64.6%; in test [2] it was 88.3%; in test [3], 97.7%; in test [4], 72.4%; in test [5] it was 71.5%; in test [6], 95.6%. Besides, in test [7], the growth was 85.6%.

As for `CCCCCCCCCCCCCCn1cc(C2=C(c3coc4ccc(OC)cc34)C(=O)NC2=O)c2ccccc21`, the growth in test [1] was 91.1%; in test [2], 97.6%; in test [3] it was 89.2%; in test [4], 88.5%; in test [5], 78%; in test [6], 104%. Further, the growth in test [7] is 98%.

Turning to `CCOC(=O)c1c(Cl)c2c(n1Cc1ccccc1)-c1oncc1CCC2`, the growth is 87.6% in test [1]; -12.9% (active) in test [2]; 39.5% in test [3]; 37.5% in test [4]; 50.3% in test [5]; 61.8% in test [6]. In test [7], the growth is 53.1%.

As for `c1ccc2cc3c(Nc4ccc(N5CCOCC5)cc4)ccnc3cc2c1`, the growth is 99.3% in test [1]; 95.6% in test [2]; 101% in test [3]; 84% in test [4]; 90.2% in test [5]; 109% in test [6]. Also, the growth in test [7] was 102%.

Turning to `O=CCCCC(O)C=O` (stereo not drawn), the growth in test [1] was 112%; in test [2], 105%; in test [3] it was 96.9%; in test [4] it was 98.9%; in test [5], 109%; in test [6] it was 105%. Further, the growth in test [7] was 103%.

For `Cn1cc(-c2ccc3ncc(-c4ccc(CC(=O)Nc5cc(C(C)(C)C)no5)cc4)nc3c2)cn1`, the growth in test [1] was 55.4%; in test [2] it was 28.8%; in test [3], 48.3%; in test [4] it was 30.2%; in test [5], 24.4%; in test [6], 60.2%. For the same compound, the growth in test [7] is 6.86% (active).

With `O=C(NCCCN1CCC(N2CCCCC2)CC1)C1=Cc2cc(Br)ccc2OC1`, the growth in test [1] was 90%; in test [2], 51.3%; in test [3], 56.2%; in test [4], 25.5%; in test [5], 37%; in test [6], 20.4%. Moreover, the growth in test [7] is 12.4%.

In the case of `CN1CCN(Cc2ccc(NC(=O)c3[nH]ncc3Nc3cc(OC4CCCC4)ncn3)cc2)CC1`, the growth in test [1] is 12.5%; in test [2], 41.5%; in test [3] it was 15.8%; in test [4], 10.7%; in test [5], 4.66% (active); in test [6] it was 28.7%. For the same compound, in test [7], the growth is 21.9%.

Consider `COc1ccc(N)c(-c2cc3c(c4c2[nH]c2ccc(OC)cc24)CCCC3)c1`, for which the growth in test [1] was 74.6%; in test [2] it was 93.6%; in test [3], 83.3%; in test [4], 69.1%; in test [5] it was 58.4%; in test [6], 104%. Besides, in test [7], the growth was 80.2%.

For `COc1cc(-c2c3c(cn2S(=O)(=O)c2ccccc2)-c2nc(N)sc2CC3)cc(OC)c1OC`, the growth in test [1] is 48.5%; in test [2], -32.1% (active); in test [3], 25.6%; in test [4] it was 18.5%; in test [5], 24%; in test [6], 45.5%. Besides, the growth in test [7] is 28.5%.

Turning to `N#C/C(=C\c1c(-c2ccccc2)[nH]c2ccccc12)S(=O)(=O)c1ccccc1`, the growth was 51.7% in test [1]; 7.27% (active) in test [2]; 28.6% in test [3]; 14% in test [4]; 36.8% in test [5]; 57% in test [6]. Further, in test [7], the growth was 25.1%.
